Screening results as filed in PubChem.
The list is not random: actives were taken first. Their share in the collection is about 5.2%.
PLK1 PBD block: PLK1 (human) polo-box domain binding inhibition; P53350; Plk1 PBD binding of FITC phosphopeptide, fluorescence polarization; Potency, µM, hits mostly inhibitors; 360,000 compounds, 2.8% hits; AID 720504; note: series mostly up to about 57 µM; nearly all actives have a fitted effect of over 65% in size
Sfp PPTase inh: blocks B. subtilis Sfp PPTase activity; Potency, µM, usual class: inhibitors; Biochemical Sfp PPTase activity, qHTS; 310,000 compounds, 3.5% hits; AID 1490;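 note: the enzyme is Sfp with the accession as filed and its product quenches rhodamine fluorescence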
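Compounds were incubated with enzyme (final 15 nM) for 15 min at room temperature before substrate addition started the reaction. Fluorescence at 525 nm excitation, 598 nm emission was recorded immediately and after 30 minutes.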
rTrxR1 inhibitor: rat TrxR1 inhibition | AID 588453 | Potency, µM (top dose mostly 114 µM), hits mostly inhibitors | 390,000 compounds, 1% hits | O89049 | recombinant rTrxR1, NADPH fluorescence consumption, selenite substrate; note: nearly all actives have a fitted effect of over 65% in size
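Rat TrxR1 (90 nM in the dispensed reagent) was pre-reduced with 400 uM NADPH for 5 min at room temperature, then incubated with compound for 15 min. After 400 uM selenite was added, NADPH fluorescence (Ex 340/Em 450 nm) was followed for 8 min.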
mIDH1 inhibitor: inhibitors of human mutant IDH1 R132H; Potency, µM (top dose mostly 76.6 µM), actives largely listed as inhibitors; IDH1-R132H enzyme, NADPH consumption, diaphorase/resazurin fluorescence; AID 602179; 390,000 compounds, 0.093% hits; O75874; note: nearly all actives have a fitted effect of over 65% in size
Target sequence (O75874 whole entry R132H, stated change not applied): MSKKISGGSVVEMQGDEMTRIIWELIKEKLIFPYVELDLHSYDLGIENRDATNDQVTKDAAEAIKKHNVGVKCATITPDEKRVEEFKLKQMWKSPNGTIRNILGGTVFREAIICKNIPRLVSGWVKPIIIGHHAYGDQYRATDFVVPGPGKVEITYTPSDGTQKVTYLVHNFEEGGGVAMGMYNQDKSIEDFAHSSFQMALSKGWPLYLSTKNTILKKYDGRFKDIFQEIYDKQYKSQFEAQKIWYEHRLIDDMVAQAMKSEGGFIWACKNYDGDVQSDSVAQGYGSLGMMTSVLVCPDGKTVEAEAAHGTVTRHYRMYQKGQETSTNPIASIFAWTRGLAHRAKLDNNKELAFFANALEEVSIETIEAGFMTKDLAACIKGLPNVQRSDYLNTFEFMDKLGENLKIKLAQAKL
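IDH1-R132H (0.5 ug/mL) preincubated 30 min with compound, then NADPH (0.016 mM) and alpha-KG (2 mM) added; 80 min at RT, pH 7.5. Remaining NADPH coupled via diaphorase/resazurin to fluorescence (540/590 nm); concentration-response curves normalized to no-enzyme control.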
VDR inh: vitamin D3 receptor (human) inhibition; 400,000 compounds, 0.93% hits; VDR-SRC2-3 peptide fluorescence polarization, 2 h; Potency, µM, actives largely listed as inhibitors; AID 504847
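Compounds are added to VDR with labelled SRC2-3 coactivator peptide and held 2 h at room temperature. Inhibition of the VDR–peptide interaction is then read as a change in fluorescence polarization.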
TrxR1 substrate: substrates of rat thioredoxin reductase 1; O89049; purified TrxR1 substrate turnover, NADPH consumption readout; Potency, µM (series often up to 114 µM); 390,000 compounds, 0.01% hits; AID 588456; note: nearly all actives have a fitted effect of over 50% in size
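Rat TrxR1, dispensed at 90 nM, was prereduced with 400 uM NADPH (final) for 5 min at ~22 deg C, then incubated with compound 15 min before 400 uM selenite. A first-read NADPH fluorescence drop versus no-compound background flagged substrates.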
Resorufin autofl: autofluorescence interference, mutant IDH1 hit counter-screen | shares compounds with mIDH1 inhibitor | inhibition of signal, % at 51.2 µM | 750 tested, under 10 active | Resorufin detection reagent fluorescence interference, cell-free
WT IDH1 inh: wild-type IDH1 (human) inhibition counterscreen | shares compounds with mIDH1 inhibitor | WT IDH1 enzyme, NADPH diaphorase/resazurin fluorescence | Potency, µM (top dose mostly 115 µM), hits mostly inhibitors | 750 compounds, 9% hits; note: nearly all actives have a fitted effect of over 55% in size
Target sequence (O75874 whole entry, looked up): as the sequence (O75874 whole entry R132H, stated change not applied) above, with H132R counted along it
mIDH1 confirm: inhibits human mutant IDH1 enzyme in cherrypick confirmation | shares compounds with mIDH1 inhibitor | IDH1 R132H enzyme, NADPH diaphorase/resazurin fluorescence | Potency, µM (highest dose often 76.6 µM), hits mostly inhibitors | 750 compounds, 83% hits | AID 624002; note: nearly all actives have a fitted effect of over 50% in size
Hits are given with their value; i = inactive; ? = inconclusive; nt = not tested or not shown; [ ] = dose if it differs, or a comment. Calls come from the whole dose curve; as a rule, active = well fitted curve in the direction sought with a large enough effect; inconclusive = small, poorly fitted or top-dose-only effect, or another doubt; inactive = no such curve, though single readings can be large; an effect the other way counts as inactive or inconclusive.

SMILES	PLK1 PBD block	Sfp PPTase inh	rTrxR1 inhibitor	mIDH1 inhibitor	VDR inh	TrxR1 substrate	Resorufin autofl	WT IDH1 inh	mIDH1 confirm
CCOc1ccc(-c2nonc2NC(=O)c2oc3ccc(F)cc3c2C)cc1	nt	nt	i	i	i	i	nt	nt	nt
O=C(CCC(=O)Nc1ccc(F)cc1)N/N=C/c1ccc(O)cc1O	i	i	i	i	i	i	nt	nt	nt
CCOC(=O)CCN(C(=S)Nc1ccccc1)C1CCCCC1	i	nt	i	i	?	i	nt	nt	nt
CCCOC(=O)CSC1=C(C#N)C(c2ccccc2OCC)C(C#N)C(=O)N1 (stereo not drawn)	i	i	i	?	i	i	i	i	45µM
Clc1cccc(CNc2ccn3nc(-c4cccs4)cc3n2)c1	i	nt	nt	nt	nt	nt	nt	nt	nt
COc1cccc(N=NC2C(=O)N(C(N)=S)N=C2C)c1 (stereo not drawn)	i	nt	i	?	i	i	i	i	i
COc1ccc(-n2c(=O)c3c4c(sc3n(Cc3cc(C)ccc3C)c2=O)CN(C(C)=O)CC4)c(OC)c1	nt	nt	i	?	i	i	i	?	14µM
COc1cc(C(O)c2nc(-c3cccc(C(F)(F)F)c3)cs2)ccc1F (stereo not drawn)	i	nt	nt	nt	nt	nt	nt	nt	nt
CCN(CC)C(=O)c1sc2c(c1C)c(=O)n(-c1ccc(C)c(C)c1)c(=O)n2Cc1cccc(Cl)c1	nt	nt	i	?	i	i	i	i	13µM
CC1(C)O[C@@H]2[C@H](O1)[C@@H](COS(=O)(=O)O)O[C@H]2n1c(=S)[nH]c2c(=O)[nH]c(N)nc21	i	nt	i	i	i	i	nt	nt	nt
CCc1ccc(C(=O)c2cn(Cc3ccc(F)cc3)c3cc(OC)c(OC)cc3c2=O)cc1	nt	nt	i	?	i	i	i	i	?
COc1ccc(OCCn2nnc3sc4c(c3c2=O)CCC(C(C)(C)C)C4)cc1 (stereo not drawn)	nt	nt	i	nt	i	i	nt	nt	nt
CC(=O)Oc1ccc2c(=O)c(Oc3ccccc3[N+](=O)[O-])coc2c1	?	i	i	?	i	i	i	i	28µM
CCN(CC)C(=O)c1sc2c(c1C)c(=O)n(-c1ccc(OC)cc1OC)c(=O)n2Cc1cc(C)ccc1C	nt	nt	i	40µM	i	i	i	i	22µM
COCCN1C(=O)/C(=C/c2ccc(OCc3ccc(C(=O)O)cc3)c(OC)c2)SC1=Nc1ccccc1	?	i	i	21µM	i	i	i	79µM	10µM
COc1ccccc1N1CCN(C(=O)c2cnc(N3CCOCC3)c3ccccc23)CC1	nt	nt	i	i	i	i	nt	nt	nt
CCCC(=O)Nc1ccc2c(c1)nc1n2CCN(CCOC)C1	i	i	?	i	i	i	nt	nt	nt
Cn1c(=O)c(NC2CCCCC2)c2c3c(cccc31)C(=O)c1ccccc1-2	?	i	i	?	i	i	i	i	22.4µM
Cc1ccc(-n2nc3c(N4CCC(C(=O)N(C)Cc5ccccc5)CC4)nnc(C)c3c2C)cc1	nt	nt	i	i	i	i	nt	nt	nt
Cc1ccc(N(C(=O)C(F)(F)F)C(C(=O)NC2CCCCC2)c2cccs2)cc1 (stereo not drawn)	i	i	i	?	i	i	i	i	11µM
O=C1CCCC2=C1C(c1ccc(O)c(Br)c1)C1=C(CCCC1=O)N2c1ccccc1	i	i	i	?	i	i	i	i	?
Cc1ccccc1S(=O)(=O)NC(=O)C1(C)CCN1C(=O)CC1CCCCC1 (stereo not drawn)	i	nt	nt	nt	nt	nt	nt	nt	nt
COc1cccc(C2c3c(-c4ccccc4)n[nH]c3C(=O)N2c2ccc(C(=O)O)cc2)c1 (stereo not drawn)	i	i	i	?	i	i	i	?	20µM
O=C(Nc1ccc(Cl)cc1)[C@@H]1[C@@H]2C(=O)N(c3cccc(F)c3)C(=O)[C@@H]2[C@H]2C=CC=NN21	i	i	i	i	?	i	nt	nt	nt
CCCC1(C)C(C#N)C(=O)NC(=O)C1C#N (stereo not drawn)	i	nt	i[2.29 µM]	i	i	i	nt	nt	nt
COc1ccc(S(=O)(=O)Nc2ccc(S(=O)(=O)Nc3ccc(F)cc3)cc2)cc1C	i	i	i[11.4 µM]	?	i	i[11.4 µM]	i	i	40µM
